Anthrax LF prot – anthrax lethal factor protease inhibition; inhibition, % at 10 µM; P15917; 0.12% of 360,000 active; multiplex microsphere protease cleavage assay, LF
3CLpro inhibitor – SARS-CoV 3CLpro protease inhibition. P0C6X7. recombinant SARS-CoV 3CLpro, quenched FRET peptide cleavage. inhibition, % at 6 µM. 0.14% of 290,000 active. AID 1706; in the data active means inhibition above about 12%
CCHF vOTU inh – blocks the CCHF virus ovarian tumor domain protease; 0.55% of 370,000 active; CCHFV vOTU protease, Pep-AMC fluorescence; inhibition, % at 11.5 µM; AID 651958; in the data active means inhibition above about 30%
BoNT-F LC inh – BoNT F light chain protease inhibition. inhibition, % at 10 µM. AID 588497. Multiplex microsphere protease cleavage assay, flow cytometry. 0.22% of 360,000 active; in the data active means inhibition above about 35%, passing the limit was not always enough; inconclusive means no clear call, values can overlap the other calls
Autofluor counter – compound fluorescence in toxin protease inhibitor counterscreen; fluorescence intensity (test concentration not listed); AID 624483; compound autofluorescence counterscreen, microsphere flow cytometry; active compounds read high; 3.1% of 360,000 active; in the data active means fluorescence intensity above about 16000; inconclusive means no clear call, values can overlap the other calls
BoNT-A LC inh2 – BoNT A light chain protease inhibition | AID 588499 | multiplex microsphere protease substrate cleavage, flow cytometry | inhibition, % at 10 µM | 0.17% of 360,000 active
Of the large screens only hits and unclear results are named; the others gave an inactive call. Rows were chosen to be rich in hits. Some 3.9% of all compounds tested hit in one or more screens of this group. Unless noted, no stated cut-off is given here; in the data, active means inhibition above about 30%; inconclusive means no clear call, values can overlap the other calls; inactive means below that.

CCOc1ccc(NC(=O)c2ccc(S(=O)(=O)N(C)C)cc2)cc1	none
COc1ccc(CC2c3cc(OC)c(OC)cc3CCN2C)cc1OC (stereo unspecified)	none
O=C(Nc1ccc(OC(F)(F)F)cc1)Nc1c(-c2ccccc2)nc2ncccn12	none (no result: Anthrax LF prot, 3CLpro inhibitor, BoNT-F LC inh, Autofluor counter, BoNT-A LC inh2)
O=C(NCCCc1ccccc1)OC1CCC12CCC(c1ccccc1)CC2 (stereo unspecified)	none (no result: Anthrax LF prot, 3CLpro inhibitor, BoNT-F LC inh, Autofluor counter, BoNT-A LC inh2)
COc1cc2c(cc1OC)[C@@H](Cc1ccc(OCCC#N)cc1)N(C)CC2	BoNT-F LC inh 40
O=C(CSc1nc(-c2ccccc2)c(-c2ccccc2)o1)Nc1nncs1	none
Cc1ccc(N2CSC3=C(C#N)C(c4cccs4)CC(=O)N3C2)cc1 (stereo unspecified)	none
OC(COc1cccc2ccccc12)CN1CCCC1 (stereo unspecified)	none
C/C=C/c1c(F)c(F)c(Oc2ccc(C(=O)O)cc2)c(F)c1F	Autofluor counter 21781
N#Cc1nc(-c2ccc(F)cc2)oc1NCCN1CCOCC1	none
Cc1cccc(Nc2nc(NC(C)C)nc(Oc3ccc(=O)n(C)n3)n2)c1	Autofluor counter 23566
CC(=O)C1=C(O)C(=O)N(CCN(C)C)C1c1ccc(Cl)cc1 (stereo unspecified)	Autofluor counter 20540
C/C(C=NNC(=O)CSc1nc2ccccc2n1C)=C\c1ccccc1	none (no result: Anthrax LF prot, 3CLpro inhibitor, BoNT-F LC inh, Autofluor counter, BoNT-A LC inh2)
Cc1nc(SCC(=O)c2ccc(F)cc2)n[nH]1	Autofluor counter 21307
C#CCN1C(=O)[C@@](O)(c2cccn2C)c2cc(F)ccc21	none (no result: Anthrax LF prot, 3CLpro inhibitor, BoNT-F LC inh, Autofluor counter, BoNT-A LC inh2)
CCOC(=O)[C@@]12CCC3=C1N(CCC3)C(=O)[C@H](CC(=O)NCc1cccc3ccccc13)C2	none (no result: Anthrax LF prot, 3CLpro inhibitor, BoNT-F LC inh, Autofluor counter, BoNT-A LC inh2)
CN(C)CC(C)(C)CNC(=O)c1cc(=O)c2ccccc2o1	Autofluor counter 21817
Cc1ccc(NC(=S)N2CCC(N(C)CC3CCCO3)CC2)c(C)c1 (stereo unspecified)	Autofluor counter 19642
COc1ccc2c(c1)CCCN2C(=O)C1CCCN(S(=O)(=O)c2cccc3cccnc23)C1 (stereo unspecified)	none (no result: Anthrax LF prot, 3CLpro inhibitor, BoNT-F LC inh, Autofluor counter, BoNT-A LC inh2)
C#Cc1cccc(OC[C@@H](O)CN2CCC(C(O)(c3ccccc3)c3ccccc3)CC2)c1	none (no result: Anthrax LF prot, 3CLpro inhibitor, BoNT-F LC inh, Autofluor counter, BoNT-A LC inh2)
COc1ccccc1NC(=O)c1ccc2nc(-c3ccccc3)c(-c3ccccc3)nc2c1	Autofluor counter 20872, BoNT-A LC inh2 inconclusive
CCOC(=O)c1c(C)oc2c1c(C(c1ccccc1)N1CCOCC1)c(O)c1ccccc12 (stereo unspecified)	Autofluor counter 19404, BoNT-A LC inh2 inconclusive
O=C1NC(=O)N(CCC2=CCCCC2)C(=O)/C1=C/c1cccs1	Anthrax LF prot inconclusive, BoNT-F LC inh 37.2
CCN1C(=O)/C(=C2/C=CC=CN2C)SC1=S	Autofluor counter 23187
COCCn1c(=O)sc2ccccc2c1=O	none
COc1cc(CN=C(C)c2c(O)n(C)c(=O)n(C)c2=O)cc(OC)c1	none
CC1(C)C2CC=C(CN3CCOCC3)C1C2 (stereo unspecified)	Autofluor counter 22704
Clc1ccc(Nc2nc3ccccc3n3nnnc23)cc1	Autofluor counter 20275
O=c1c2c3c(sc2nc2n1CCCC2)CCCC3	none
COC(=O)[C@H](CC(C)C)N(CCCc1cn(Cc2ccc(C)cc2)nn1)S(=O)(=O)c1ccc(F)cc1Br	none (no result: Anthrax LF prot, 3CLpro inhibitor, BoNT-F LC inh, Autofluor counter, BoNT-A LC inh2)
O=C(NCCCn1ccnc1)c1sc2cccc(F)c2c1Cl	Autofluor counter 21856
Cc1ccccc1Nc1nc(N)nc(COC(=O)CCS(=O)(=O)c2ccccc2)n1	Autofluor counter 24248
Cc1ccc(C2=NN(S(C)(=O)=O)C(c3ccc4c(c3)OCO4)C2)cc1 (stereo unspecified)	none
C=CCN1[C@@H](C)COc2cc(N3CCSCC3)ccc2S1(=O)=O	none (no result: Anthrax LF prot, 3CLpro inhibitor, BoNT-F LC inh, Autofluor counter, BoNT-A LC inh2)
CCn1c(O)c(/C=N/N=C2CCCC2)c2ccc(C3=NNC(=O)CC3)cc21	Autofluor counter 23877
CCCC(C)NC(=O)CC1Oc2ccccc2NC1=O (stereo unspecified)	none (no result: Anthrax LF prot, 3CLpro inhibitor, BoNT-F LC inh, Autofluor counter, BoNT-A LC inh2)
CCOc1cc(C#N)c(NC(=O)CSc2nnnn2-c2ccc(OC)cc2)cc1OCC	Autofluor counter 22206
Cc1ccc(-n2c(SCC(=O)c3ccc(-c4ccccc4)cc3)nnc2-c2ccc(C(C)(C)C)cc2)cc1	none (no result: Anthrax LF prot, 3CLpro inhibitor, BoNT-F LC inh, Autofluor counter, BoNT-A LC inh2)
C=CC[C@@H](CC(=O)N[C@H](CO)Cc1ccccc1)C(=O)N[C@H](COC(=O)[C@H](CC=C)CC(=O)OC(C)(C)C)Cc1c[nH]c2ccccc12	CCHF vOTU inh 36.8 (no result: 3CLpro inhibitor)
Nc1nonc1-c1noc(CCCOc2ccc(Cl)cc2Cl)n1	Autofluor counter 22747, BoNT-A LC inh2 inconclusive
N#Cc1ccc(CSc2nnc(-c3ccccc3)n2Cc2ccco2)cc1	Autofluor counter 24109, BoNT-A LC inh2 inconclusive
Cc1c(Cl)c(C(=O)NC2C3CC4CC(C3)CC2C4)nn1C (stereo unspecified)	Autofluor counter 21785, BoNT-A LC inh2 inconclusive
Clc1nnc(N/N=C/c2ccccc2)c2ccccc12	Autofluor counter 16810
CCN1CCN(C(=O)c2ccccc2N(Cc2ccccc2)S(C)(=O)=O)CC1	Autofluor counter 21470
CCCCCN1CCCCC(NC(=O)c2ccc(C)cc2)C1=O (stereo unspecified)	none (no result: Anthrax LF prot, 3CLpro inhibitor, BoNT-F LC inh, Autofluor counter, BoNT-A LC inh2)
CCOCCCNS(=O)(=O)c1ccccc1	Autofluor counter 20142
CC(C(=O)NC1=NCCS1)N1C(=O)c2ccccc2C1=O (stereo unspecified)	Autofluor counter 23583
O=C(NCc1ccco1)c1sc(=S)n2c1[nH]c(=O)c1ccccc12	Autofluor counter 22207, BoNT-A LC inh2 inconclusive
CCn1nc(C)c(NC(=O)/C=C/c2cnn(C)c2)c1C	Autofluor counter 19664
CCn1cc(C(=O)c2cccs2)c2ccccc21	Autofluor counter 16945
CCOC(=O)CC(/C(C)=N\O)c1ccccc1 (stereo unspecified)	Autofluor counter 21192
COC(=O)c1cc(C(c2ccccc2O)C2CCC(C)(C)O2)n2ccccc12 (stereo unspecified)	none (no result: Anthrax LF prot, 3CLpro inhibitor, BoNT-F LC inh, Autofluor counter, BoNT-A LC inh2)
O=C(Cn1nc(-c2ccccc2)ccc1=O)NCCN1CCN(c2cccc(Cl)c2)CC1	Autofluor counter 21385
CCOC(=O)[C@@]12CCC3=C1N(CCC3)C(=O)[C@H](CC(=O)NCc1ccc(C)o1)C2	none (no result: Anthrax LF prot, 3CLpro inhibitor, BoNT-F LC inh, Autofluor counter, BoNT-A LC inh2)
CCOC(=O)c1c(NC(=O)CN2CCOCC2)sc(C(=O)NC)c1C	Autofluor counter 22110
CCCN1CCN(C(=O)c2ccc(Sc3ccc(C)cc3)c(NC(C)=O)c2)CC1	Autofluor counter 24723
O=C1CC(=O)CC(c2ccccc2)C1	none
O=C1N=C(N2CCOCC2)SC1=C1CCCCC1	Autofluor counter 20921
N#Cc1ccc(S(=O)(=O)N2CCCc3nc(-c4ccc(F)cc4)ccc32)cc1	none (no result: Anthrax LF prot, 3CLpro inhibitor, BoNT-F LC inh, Autofluor counter, BoNT-A LC inh2)
COc1cc(OC)cc(-c2nc3ccccc3s2)c1	Autofluor counter 23472
CC(C)CN1C(=O)[C@@]2(CC(=O)N(C)C2c2ccccc2)c2cc(-n3cc(-c4ccccc4)nn3)ccc21 (stereo partly specified)	none (no result: Anthrax LF prot, 3CLpro inhibitor, BoNT-F LC inh, Autofluor counter, BoNT-A LC inh2)
Cc1ccc(Cn2ccc(NC(=O)c3cc4nc(-c5ccco5)cc(C(F)(F)F)n4n3)n2)cc1	none
CCN(CC)S(=O)(=O)c1ccc(C(=O)Nc2ccc(Cc3ccncc3)cc2)cc1	none
Cc1ccc(C2CC(C(F)(F)F)n3nc(C(=O)NCc4ccco4)cc3N2)cc1 (stereo unspecified)	Autofluor counter 24280, BoNT-A LC inh2 inconclusive
